# Test system: CLZ3 (HCA2 human fibroblast dual HR-NHEJ reporter)
# Experiment: HR repair efficiency (tdTomato+ cells) relative to control (log10 fold); higher = more homologous recombination
# Details: 5 µM; doxycycline 0.5 ug/mL
# 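Also: compound given one day before doxycycline, which switches on I-SceI endonuclease expression to create double-strand breaks within the integrated reporter.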
row,SMILES,HR repair efficiency (log10)
1,O=C(O)[C@H]1O[C@@H](Oc2cc3oc(-c4ccccc4)cc(=O)c3c(O)c2O)[C@H](O)[C@@H](O)[C@@H]1O [Baicalin],0.053
2,C=C[C@H]1[C@H](O[C@@H]2O[C@H](CO)[C@@H](O)[C@H](O)[C@H]2O)OC=C(C(=O)OC)[C@H]1CC(=O)O [Secoxyloganin],-0.19
3,Oc1cc(O)c2c(c1)O[C@H](c1cc(O)c(O)c(O)c1)[C@H](O)C2 [(-)Epigallocatechin],-0.0527
4,CC(C)=CCc1c(-c2ccc(O)cc2O)oc2c3c(cc(O)c2c1=O)OC(C)(C)C=C3 [Morusin],-0.298
5,CCOC(=O)c1c(C(=O)OCC)c(O)c2ccccc2c1O [Rubidate],0.128
6,C[C@@H]1O[C@@H](O[C@H]2[C@H](Oc3cc(O)c4c(c3)O[C@H](c3ccc(O)cc3)CC4=O)O[C@H](CO)[C@@H](O)[C@@H]2O)[C@H](O)[C@H](O)[C@H]1O [Naringin],-0.0146
7,CC1(C)O[C@H]2CC(=O)OC[C@]23[C@H]2CC[C@@]4(C)[C@H](c5ccoc5)OC(=O)[C@H]5O[C@]54[C@]2(C)C(=O)C[C@@H]13 [Limonin],-0.00925
8,COC(=O)c1ccc(O)cc1 [Methylparaben],0.0479
9,CC1(C)CC[C@]2(C(=O)O)CC[C@]3(C)C(=CC[C@@H]4[C@@]5(C)CC[C@H](O)C(C)(C)[C@@H]5CC[C@]43C)[C@@H]2C1 [Oleanolic Acid],0.133
10,O=C(O)C1=CO[C@@H](O[C@@H]2O[C@H](CO)[C@@H](O)[C@H](O)[C@H]2O)[C@@H]2C(CO)=CC[C@H]12 [Geniposidic acid],-0.00169
11,C[C@@]1(CO)C[C@@H](O)C[C@@]2(C)[C@@H]3CC[C@](C)([C@@H](O)CO)C=C3CC[C@H]12 [Kirenol],0.0441
12,C=C[C@@H]1[C@@H](O[C@@H]2O[C@H](CO)[C@@H](O)[C@H](O)[C@H]2O)OC=C(C(=O)OC)[C@@H]1CCOC(=O)c1cc(O)c(O)c(O)c1 [Cornuside I],0.0608
13,O=c1c(O[C@@H]2O[C@H](CO)[C@@H](O)[C@H](O)[C@H]2O)c(-c2ccc(O)cc2)oc2cc(O)cc(O)c12 [Astragalin],0.0112
14,O=C(/C=C/c1ccc(O)c(O)c1)O[C@@H]1CC(O)(C(=O)O)C[C@@H](OC(=O)/C=C/c2ccc(O)c(O)c2)C1O (some centres undefined) [Isochlorogenic acid A],0.0109
15,C[C@@H]1O[C@@H](O[C@H]2[C@H](OC(=O)[C@]34CCC(C)(C)C[C@H]3C3=CC[C@@H]5[C@@]6(C)C[C@H](O)[C@H](O[C@@H]7O[C@H](CO)[C@@H](O)[C@H](O[C@@H]8O[C@H](CO)[C@@H](O)[C@H](O)[C@H]8O)[C@H]7O)C(CO)(CO)[C@@H]6CC[C@@]5(C)[C@]3(C)C[C@H]4O)OC[C@H](O)[C@@H]2O)[C@H](O)[C@H](O)[C@H]1O[C@@H]1OC[C@@H](O)[C@H](O[C@@H]2OC[C@](O)(CO)[C@H]2O)[C@H]1O [Platycodin D2],-0.252
16,CC(/C=C/C=C(\C)C(=O)O[C@@H]1O[C@H](CO[C@@H]2O[C@H](CO)[C@@H](O)[C@H](O)[C@H]2O)[C@@H](O)[C@H](O)[C@H]1O)=C\C=C\C=C(C)\C=C\C=C(/C)C(=O)O[C@@H]1O[C@H](CO[C@@H]2O[C@H](CO)[C@@H](O)[C@H](O)[C@H]2O)[C@@H](O)[C@H](O)[C@H]1O [Crocin I],0.076
17,CC(C)=C1C/C=C(\C)CC/C=C(\C)CC1=O [Germacrone],-0.103
18,O=c1c(O[C@@H]2O[C@H](CO)[C@@H](O)[C@H](O)[C@H]2O[C@@H]2O[C@H](CO)[C@@H](O)[C@H](O)[C@H]2O)c(-c2ccc(O)c(O)c2)oc2cc(O)cc(O)c12 [Baimaside],0.114
19,CC12CCC(CC1)C(C)(C)O2 [Eucalyptol],0.0216
20,CC(C)=CCC[C@](C)(O[C@@H]1O[C@H](CO)[C@@H](O)[C@H](O)[C@H]1O)[C@H]1CC[C@]2(C)[C@@H]1[C@H](O)C[C@@H]1[C@@]3(C)CC[C@H](O)C(C)(C)[C@@H]3[C@@H](O[C@@H]3O[C@H](CO)[C@@H](O)[C@H](O)[C@H]3O[C@@H]3OC[C@@H](O)[C@H](O)[C@H]3O)C[C@]12C [Notoginsenoside R1],0.0156

row,SMILES,HR repair efficiency (log10)
1,CC[C@H](/C=C/[C@@H](C)[C@H]1CC[C@H]2[C@@H]3CC=C4C[C@@H](O)CC[C@]4(C)[C@H]3CC[C@]12C)C(C)C [Stigmasterol],-0.14
2,COc1cc(CNC(=O)CCCCCCC(C)C)ccc1O [Dihydrocapsaicin],-0.256
3,CC(C)=CCC/C(C)=C/CC/C(C)=C/CC/C(C)=C/CC/C(C)=C/CC/C(C)=C/CC/C(C)=C/CC/C(C)=C/CC/C(C)=C/CO [Solanesol],-0.0545
4,C=CC(C)(C)c1cc(/C=C/C(=O)c2ccc(O)cc2)c(OC)cc1O [Licochalcone A],0.0473
5,CCCCCCCCCCCCCCCC(=O)OC [Methyl Palmitate],0.0601
6,CC(C)(O)CCc1c(O)cc(O)c2c(=O)c(O)c(-c3ccc(O)cc3)oc12 [Noricaritin],-0.128
7,CC1(C)CCC2(C(=O)OC3OC(CO)C(O)C(O)C3O)CCC3(C)C(=CCC4C5(C)CCC(OC6OC(C(=O)O)C(OC7OCC(O)C(OC8OC(CO)C(O)C(O)C8O)C7O)C(O)C6O)C(C)(C)C5CCC43C)C2C1 (centres undefined) [Oleanoside A],0.164
8,CC[C@H](CC[C@@H](C)[C@H]1CC[C@H]2[C@@H]3CC=C4C[C@@H](O[C@@H]5O[C@H](CO)[C@@H](O)[C@H](O)[C@H]5O)CC[C@]4(C)[C@H]3CC[C@]12C)C(C)C [Daucosterol],0.0626
9,OC[C@H]1OC(O)[C@@H](O)[C@@H](O)[C@@H]1O (some centres undefined) [Mannose],0.0481
10,COc1ccc(-c2oc3c(CC=C(C)C)c(O[C@@H]4O[C@H](CO)[C@@H](O)[C@H](O)[C@H]4O)cc(O)c3c(=O)c2O[C@@H]2O[C@@H](C)[C@H](O)[C@@H](O)[C@H]2O[C@@H]2OC[C@@H](O)[C@H](O)[C@H]2O)cc1 [Epimedin B],-0.0516
11,COc1ccc([C@@H]2OC[C@H]3[C@@H]2CO[C@@H]3c2ccc3c(c2)OCO3)cc1OC [Fargesin],0.116
12,C[C@@]12C[C@@]3(O)O[C@@H](O1)[C@]1(COC(=O)c4ccccc4)[C@@H]3C[C@]12O[C@@H]1O[C@H](COC(=O)c2ccccc2)[C@@H](O)[C@H](O)[C@H]1O [Benzoylpaeoniflorin],-0.0282
13,COc1cc(/C=C/C(=O)O)ccc1O [Sodium Ferulate],0.0132
14,C=C[C@H]1[C@H](O[C@@H]2O[C@H](CO)[C@@H](O)[C@H](O)[C@H]2O)OC=C(C(=O)OC)[C@H]1CCOC(=O)c1cc(O)c(O)c(O)c1 [Cornuside],0.162
15,CC1(C)[C@@H](O[C@H]2O[C@H](C(=O)O)[C@@H](O)[C@H](O)[C@H]2O[C@@H]2O[C@H](C(=O)O)[C@@H](O)[C@H](O)[C@H]2O)CC[C@]2(C)[C@H]3C(=O)C=C4[C@@H]5C[C@@](C)(C(=O)O)CC[C@]5(C)CC[C@@]4(C)[C@]3(C)CC[C@@H]12 [Monoammonium glycyrrhizinate],-0.0779
16,CC(=O)C1=C(O)C=C2Oc3c(C(C)=O)c(O)c(C)c(O)c3C2(C)C1=O (stereo in doubt) [Usnic Acid],0.00791
17,O=C(O)c1ccccc1O [Salicylic acid],0.0351
18,C[C@@H]1[C@H]2[C@H](O[C@@H]3O[C@H](CO)[C@@H](O)[C@H](O)[C@H]3O)OC=C(C(=O)O)[C@H]2C[C@@H]1O [Loganic Acid],0.135
19,CC1CCC(C(C)C)C(O)C1 (racemic) [dl-Menthol],0.0753

# From the supplement of paper PMC7380943
